Experiment [1] is described as follows: growth inhibition of DIPG glioma cells, dose response, cell-based, SU-DIPG-XVII, MIPE5.0, CellTiter-Glo, qHTS (AID 1347060; cut-off not given, nearly all actives have AC50 up to about 26 µM;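 as to AC50: cells exposed to compound for 48 hours before viability readout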). The following applies: SU-DIPG-XVII viability, CellTiter-Glo ATP luminescence. On the technique in general: In ATP-based viability assays light output follows the ATP content of the culture.
The nature of experiment [2]: JHH-DIPG-1 glioma cell viability, MIPE5.0 library, CellTiter-Glo luminescence, qHTS (AID 1347067; cut-off not given, nearly all actives have AC50 up to about 26 µM;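 also: cells exposed to compound for 48 hours before readout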). Conditions: JHH-DIPG-1 glioma viability, CellTiter-Glo ATP luminescence.
Experiment [3] in a line: sensitizers of A549 cells to miR-34 induction, primary screen, imaging, A549 dox-inducible miR-34, nuclei and caspase counts (AID 1347080;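 active = compounds whose cell count with miR-34 switched on is under 0.7 times the count with it off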). The following applies: A549 miR-34 inducible, Hoechst nuclei count, 48 h.
Experiment [4] can be described thus: modifiers of HSF1 nuclear foci, imaging, Selleck Cancer Library (AID 1347162; in the data active = plate-normalised HSF1 focus index below about 0.46). Conditions: human cells, at 10 µM; SSMD: measured here: HSF1 foci SSMD mean; cell count: measured here: cell number; plate-normalised HSF1 focus index: stronger effect = lower value.
The nature of experiment [5]: survival rescue of mitochondrial mutant cells in low glucose, primary screen, MELAS cybrids, Rieske KO mouse fibroblasts, CellTiter-Glo (AID 1508586;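 active = mean z-score across replicates of 1.96 or higher in either the MELAS or the Rieske mutant cell line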;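 also: z relative to plate mean and SD of compound and empty wells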).
Experiment [6] can be described thus: ovarian cancer cell viability with rucaparib, profiling panel, oncology-focused library, rucaparib conditional (AID 1508598). Conditions: patient-derived ovarian cancer cells, CellTiter-Glo viability, 144 h, stronger effect = lower value.
Experiment [7] can be described thus: SU-DIPG-XXV glioma cell viability, MIPE5.0 library, qHTS (AID 1347068; cut-off not given, nearly all actives have IC50 up to about 30 µM).
The nature of experiment [8]: liver-stage malaria parasite growth inhibition, primary screen, cell-based, HepG2, luciferase luminescence, HepG2 viability (AID 624349; in the data active = parasite load remaining mostly below about 12%, no sharp cut-off; inactive = mostly above about 10%;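 also: 100% = mean of DMSO negative control wells on the same plate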). Conditions: P. berghei liver stage in HepG2, luciferase luminescence, concentration not given here; parasite load remaining: stronger effect = lower value; viability: measured here: HepG2 viability without parasites.

Inconclusive results are not listed. Active and inactive are the calls of the source.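 The calls were made as follows, unless noted: active = normalized viability below 100% at a tested concentration; inactive = the rest.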

Take `Cc1cccc(-c2nn3c(c2-c2ccnc4ccc(C(N)=O)cc24)CCC3)n1`: the result in experiment [1] and in experiment [2] was inactive. Besides, the fold change was 0.932 (inactive) in experiment [3] (stronger effect = lower value, cell number ratio, induced over uninduced) and 0.899 in experiment [3] (measured here: relative caspase fold change +Dox/-Dox). Besides, the cell count in experiment [3] (measured here: total cells with miR-34 induction, stronger effect = lower value) worked out at 8480; in experiment [3] (measured here: total cells without miR-34 induction), 9100; in experiment [4], 6630. This compound also showed an SSMD in experiment [4] of 1.55. In addition, the plate-normalised HSF1 focus index in experiment [4] was 1.08 (inactive). In addition, the z-score in experiment [5] (MELAS cybrid survival, CellTiter-Glo 48 h, stronger effect = higher value) is -0.309 (inactive); in experiment [5] (Rieske KO mouse fibroblast survival, CellTiter-Glo 72 h) it was 1.2. Besides, the viability – broadly, a read-out of living cells in per cent, often relative to untreated cells – was 110% (inactive) in experiment [6] (at 0.000305 µM, OCI-C5x cells, with rucaparib 10 µM, 100% = cells with rucaparib alone); 130% (inactive) in experiment [6] (at 0.000305 µM, OCI-C5x cells, without rucaparib); 102% (inactive) in experiment [6] (at 0.000305 µM, OCI-P5x cells, with rucaparib 20 µM, 100% = cells with rucaparib alone); 110% (inactive) in experiment [6] (at 0.000305 µM, OCI-P5x cells, without rucaparib); 110% (inactive) in experiment [6] (at 0.00122 µM, OCI-C5x cells, with rucaparib 10 µM, 100% = cells with rucaparib alone); 133% (inactive) in experiment [6] (at 0.00122 µM, OCI-C5x cells, without rucaparib). Besides, the viability is 102% (inactive) in experiment [6] (at 0.00122 µM, OCI-P5x cells, with rucaparib 20 µM, 100% = cells with rucaparib alone); 108% (inactive) in experiment [6] (at 0.00122 µM, OCI-P5x cells, without rucaparib); 110% (inactive) in experiment [6] (at 0.00488 µM, OCI-C5x cells, with rucaparib 10 µM, 100% = cells with rucaparib alone); 128% (inactive) in experiment [6] (at 0.00488 µM, OCI-C5x cells, without rucaparib); 99.7% (active) in experiment [6] (at 0.00488 µM, OCI-P5x cells, with rucaparib 20 µM, 100% = cells with rucaparib alone); 112% (inactive) in experiment [6] (at 0.00488 µM, OCI-P5x cells, without rucaparib). For the same compound, the viability in experiment [6] (at 0.0195 µM, OCI-C5x cells, with rucaparib 10 µM, 100% = cells with rucaparib alone) was 113% (inactive); in experiment [6] (at 0.0195 µM, OCI-C5x cells, without rucaparib), 136% (inactive); in experiment [6] (at 0.0195 µM, OCI-P5x cells, with rucaparib 20 µM, 100% = cells with rucaparib alone), 105% (inactive); in experiment [6] (at 0.0195 µM, OCI-P5x cells, without rucaparib), 110% (inactive); in experiment [6] (at 0.0781 µM, OCI-C5x cells, with rucaparib 10 µM, 100% = cells with rucaparib alone), 109% (inactive); in experiment [6] (at 0.0781 µM, OCI-C5x cells, without rucaparib), 127% (inactive). For the same compound, the viability in experiment [6] (at 0.0781 µM, OCI-P5x cells, with rucaparib 20 µM, 100% = cells with rucaparib alone) is 110% (inactive); in experiment [6] (at 0.0781 µM, OCI-P5x cells, without rucaparib) it was 116% (inactive); in experiment [6] (at 0.313 µM, OCI-C5x cells, with rucaparib 10 µM, 100% = cells with rucaparib alone), 114% (inactive); in experiment [6] (at 0.313 µM, OCI-C5x cells, without rucaparib), 137% (inactive); in experiment [6] (at 0.313 µM, OCI-P5x cells, with rucaparib 20 µM, 100% = cells with rucaparib alone), 113% (inactive); in experiment [6] (at 0.313 µM, OCI-P5x cells, without rucaparib), 114% (inactive). Besides, the viability in experiment [6] (at 1.25 µM, OCI-C5x cells, with rucaparib 10 µM, 100% = cells with rucaparib alone) is 111% (inactive); in experiment [6] (at 1.25 µM, OCI-C5x cells, without rucaparib) it was 135% (inactive); in experiment [6] (at 1.25 µM, OCI-P5x cells, with rucaparib 20 µM, 100% = cells with rucaparib alone), 112% (inactive); in experiment [6] (at 1.25 µM, OCI-P5x cells, without rucaparib), 118% (inactive); in experiment [6] (at 5 µM, OCI-C5x cells, with rucaparib 10 µM, 100% = cells with rucaparib alone), 131% (inactive); in experiment [6] (at 5 µM, OCI-C5x cells, without rucaparib), 157% (inactive). Also, the viability in experiment [6] (at 5 µM, OCI-P5x cells, with rucaparib 20 µM, 100% = cells with rucaparib alone) is 127% (inactive); in experiment [6] (at 5 µM, OCI-P5x cells, without rucaparib), 125% (inactive).
As for `CNC(=O)c1cc(Oc2ccc3nc(N[C@@H]4CCCC[C@H]4O)sc3c2)ccn1`, the compound was classed as inactive in experiment [1] and in experiment [7].
`CC[C@H](Nc1ncnc2nc[nH]c12)c1oc2ccccc2c(=O)c1-c1cccc(F)c1`: the result in experiment [1] and in experiment [7] was inactive.
With `CC(C)n1cnc2c(NCCCCCCNC(=O)OC(C)(C)C)nc(NCCO)nc21`, the parasite load remaining in experiment [8] was 47.6% (inactive). The viability in experiment [8] came out at 102%. Further, the AC50 (commonly the concentration at which the activity in the assay is half-maximal) in experiment [1] was 23.5 µM (active); in experiment [2], 18.6 µM (active).
Regarding `Cc1noc2c1-c1ccccc1C(c1ccc(Cl)cc1)=N[C@H]2CC(N)=O`, the result in experiment [1] and in experiment [7] was inactive.

The values are drawn from PubChem BioAssay.
